Results as given in PubChem BioAssay (NCI).
Values joined by “and” are separate entries in the source; they are usually repeats but may differ in a detail not shown here. Equal values may be shown once. This is part of a sample that, as a whole, favours compounds with a hit. Of some 83,000 tested, about 20% had one in any assay.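 Growth was measured after 48 h exposure to one concentration of compound in 96-well plates. Values under 10 count as active.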 Active and inactive are the calls of the source.

What follows are compounds tested on MDA-MB-468 breast (assay: NCI-60 one-dose screen, 48 h (100 = growth as untreated, 0 = no growth, -100 = all killed)). Settings: 10 µM unless noted.
For `CC1(C)N=C(N)N=C(N)N1c1cccc(C(=O)Nc2cccc(S(=O)(=O)F)c2)c1`, the growth was 94.6% (inactive). With `CNC12C3C4C1C1C2C3C41C(=O)N[C@H](C(=O)N(C)[C@H](C[C@@H](OC(C)=O)c1nc(C(=O)N[C@@H](Cc2ccccc2)C[C@H](C)C(=O)OC)cs1)C(C)C)C1CC1` (stereo not given in full) the growth was -46.5% (active). For `CC(=O)C1CCC2C3CC=C4CC(OC(=O)Cc5ccc(N(CCCl)CCCl)cc5)CCC4(C)C3CCC12C` (stereo not given), the growth was 94.7% (inactive). For `[Br][Pb]([c]1ccccc1)([c]1ccccc1)[c]1ccccc1`, the growth was -88.2% (active). With `CN[C@]1(c2ccccc2Cl)CCCC[C@H]1NCCCN1CCN(C)CC1` the growth was 85.2% (inactive). With `CC(=O)[O][Hg][c]1nc2c(c(=O)n(C)c(=O)n2C)n1C` the growth was 102% (inactive). For `C[N+]1(C)CCCC1c1cccnc1` (stereo not given), the growth was 101% (inactive). With `O=C(CCF)c1ccc(O)cc1` the growth was 108% (inactive). With `C/C=C/CC(C)C(O)[C@H](NC(=O)[C@@H]1CCCN1C(=O)C(C)(C)NC(=O)CCCCCCCCC)C(=O)N[C@@](C)(CC)C(=O)N[C@@H](CCC(N)=O)C(=O)N[C@H](CCC(N)=O)C(=O)NC(C)(C)C(=O)NC(C)(C)C(=O)N[C@@H](CCC(N)=O)C(=O)N[C@H](CC(C)C)C(=O)N[C@H](CO)CC(C)C` (stereo not given in full) the growth was -53.4% (active) and 16.1% (inactive). With `CC[C@H](C)[C@@H]1OC(=O)C(C)(C)[C@H](O)[C@H](Cc2ccccc2)OC(=O)[C@H](C(C)C)OC(=O)[C@@H](NC(=O)c2cccc(NC=O)c2O)[C@@H](C)OC1=O` the growth was 9.86% (active). With `COc1ccc(N(CC(=O)NCCC[Te]c2ccccc2)C(=O)CNC(=O)OC(C)(C)C)cc1` the growth was 92.6% (inactive). With `CCOP(=O)(NC)OCC` the growth was 94.2% (inactive). In the case of `CC[C@H](C)[C@H](NC(=O)C12C3C4C1C1C2C3C41NC)C(=O)N(C)[C@H](C[C@@H](OC(C)=O)c1nc(C(=O)N[C@@H](Cc2ccccc2)C[C@H](C)C(=O)OC)cs1)C(C)C` (stereo not given in full), the growth is reported as 1.25% (active). With `O=C(c1ccccc1O)c1[nH]c(Cl)c(Cl)c1-n1c(C(=O)c2ccccc2O)cc(Cl)c1Cl` the growth was -13.8% (active). `O=C(O)c1cc([N+](=O)[O-])cc([N+](=O)[O-])c1` was tested, and the growth was 103% (inactive). In the case of `CCCCCN(CCCCC)CC(O)c1ccc(C)c(Cl)c1` (stereo not given), the growth is reported as 99.9% (inactive). In the case of `CC(=O)C(N)Cc1ccccc1` (stereo not given), the growth is reported as 97% (inactive). For `CC1=C2[C@H]3OC(=O)[C@@H](C)[C@@H]3CC[C@@]2(C)C=CC1=O`, the growth was 93.4% (inactive). For `Oc1c(O)c(Cl)c(Cl)c(Cl)c1Cl`, the growth was 74.2% (inactive). For `O=C(O)c1ccc([S-])cc1.[Au+].c1ccc(CN2[CH-]N(Cc3ccccc3)C(c3ccccc3)=C2c2ccccc2)cc1`, the growth was -63.2% (active). With `CN(CCF)/N=N/c1nc[nH]c1C(N)=O` the growth was 26.7% (inactive). `CCn1nccc1NC(=O)C(=O)c1cn(Cc2ccc(F)cc2)c2cccc(OC)c12` was tested, and the growth was 102% (inactive). In the case of `CN1CC(=O)N(O)C1(C)c1cccnc1` (stereo not given), the growth is reported as 94.8% (inactive). With `CCC1(C)CC(CCNCc2ccccc2O)(c2ccc(C)cc2)CCO1` (stereo not given) the growth was 110% (inactive). For `O=C(N/N=C\c1ccc(N(CCCl)CCCl)cc1Cl)c1cccnc1`, the growth was -69.6% (active). In the case of `CC(=O)c1ccc(C(=O)NCC2CCC3(CC2)OOC2(CCCCC2)OO3)cc1`, the growth is reported as 65.7% (inactive). `CC[C@]12C=CCN3CC[C@@]4(c5ccc(OC)cc5N(C)[C@H]4[C@@](O)(C(=O)OC)[C@@H]1OC(=O)CCCN1CCN(CCCC(=O)O[C@@H]4[C@]5(CC)C=CCN6CC[C@@]7(c8ccc(OC)cc8N(C)[C@H]7[C@@]4(O)C(=O)OC)[C@@H]65)CC1)[C@@H]32` was tested, and the growth was -88.4% (active). For `COC(=O)[C@@H](C[C@H](Cc1ccccc1)NC(=O)c1csc([C@@H](C[C@H](C(C)C)N(C)C(=O)[C@@H](NC(=O)[C@H]2CCCCN2C)C(C)C)OC(C)=O)n1)NC(=O)OCc1ccccc1`, the growth was 16.5% [9.5 µM] (inactive). With `CC(=O)O[C@H]1C(=O)[C@@]2(C)[C@H]([C@H](OC(=O)c3ccccc3)[C@]3(O)C[C@H](OC(=O)[C@H](OC(=O)OCC4COC(C)(C)O4)[C@@H](NC(=O)c4ccccc4)c4ccccc4)C(C)=C1C3(C)C)[C@]1(OC(C)=O)CO[C@@H]1C[C@@H]2O` (stereo not given in full) the growth was 2.65% (active). In the case of `CC1(C)CN=C(NN=C(/C=C/c2ccc(C(F)(F)F)cc2)/C=C/c2ccc(C(F)(F)F)cc2)NC1`, the growth is reported as -84% (active).
